Screening data: PubChem BioAssay, National Center for Advancing Translational Sciences (NCATS)
Shiga inhibitor = blocks Shiga toxin action in Vero cells. Vero cells, Shiga toxin protein synthesis inhibition reporter. inhibition, % at 38.7 µM. AID 2315. 290,000 tested, 9.2% active; in the data active means inhibition mostly above about 28%, no sharp cut-off; inactive means mostly below about 43%; further: 0% is about no effect
Cycloheximide cs = affects cycloheximide protein synthesis inhibition readout, counter-screen | 300,000 tested, 12% active | max response, % | cell reporter, cycloheximide protein synthesis inhibition counterscreen; in the data active means max response mostly above about 13%, no sharp cut-off; inactive means mostly below about 14%; further: read at 38.3 µM for the half of the compounds with a filed dose; 0% is about no effect
Pf growth 48h = P. falciparum growth inhibition at 48 hours (one generation) | Potency, µM (titrated, usually from 28.7 µM), inactives show at the top dose activity change, negative = inhibition, usual class: inhibitors | 310,000 tested, 5.9% active | P. falciparum luciferase growth in erythrocytes, 48 h | AID 504832; further: potency means the concentration at half of the fitted maximal effect; on the % scale 0 is the no-effect control and ±100 the full control effect
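In quantitative HTS format, infected erythrocytes bearing luciferase-reporter parasites were treated for a single generation at 37 C. Luminescence after adding detection reagent served as the growth measure.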
HCMV antiviral = inhibitors of human cytomegalovirus; activity change, negative = inhibition, % at 57.5 µM; 410,000 tested, 4.5% active; HFF cells, HCMV-luciferase reporter, 72 h; hits give low values; in the data active means activity change below about -60%; inconclusive means no clear call, values can overlap the other calls; inactive means above about -39%; further: on the % scale 0 is the no-effect control and ±100 the full control effect
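Human foreskin fibroblasts infected with luciferase-reporter HCMV at MOI 1 PFU/cell, compounds at two doses. Luciferase measured 72 h post infection; normalized to buffer-only basal and Salinomycin (10uM) controls.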
Pf growth 96h = inhibits malaria parasite growth, 96 h. P. falciparum luciferase reporter growth, 96 h. Potency, µM (top dose mostly 28.7 µM), for inactives: at the highest dose activity change, negative = inhibition, hits mostly inhibitors. 320,000 tested, 6.9% active. AID 504834; further: potency means the concentration at half of the fitted maximal effect; on the % scale 0 is the no-effect control and ±100 the full control effect
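Parasite growth measured via integrated firefly luciferase reporter in P. falciparum. Infected erythrocytes at 2% hematocrit, 0.05% parasitemia final were treated 96 hours at 37 C under 5% CO2, and luminescence was read.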
Starred values were filed as active, the others as inactive; u = inconclusive; x = not tested or not shown; [ ] = dose if it differs, or a comment. A selection: hits, their analogues and other compounds. The true share with any hit is near 20%. Unless noted, the call rests on the fitted dose curve; in most records, active means well fitted inhibition curve with a large enough effect; inconclusive means small, poorly fitted or top-dose-only effect, or another doubt; inactive means no such curve, though single readings can be large or run the other way.

SMILES	Shiga inhibitor	Cycloheximide cs	Pf growth 48h	HCMV antiviral	Pf growth 96h
Cc1ccc(NC(=O)Cn2c(=O)n(Cc3ccco3)c(=O)c3sc4ccccc4c32)cc1C	x	x	x	-3	x
Cc1ccc(CN(C)C(=O)CN2C(=O)NC(c3ccccc3)(c3ccccc3)C2=O)c(C)c1	x	x	13µM*	-38	u
O=C(NC1CCc2ccccc21)c1cc(COc2ccc(F)cc2F)on1 (stereo unspecified)	29	-3	30%	-23	0%
Cc1cc(-c2nnc(-c3cc4ccccc4oc3=O)o2)c(C)n1-c1ccccc1	36	32*	u	31	u
Fc1ccc(Oc2nccc(-c3ccc(Cl)cc3)n2)cc1	36*	26*	-9%	-26	u
O=C1OC(/C=C/c2ccc(Cl)cc2)=NC/1=C/c1ccco1	-29	24*	11%	33	u
O=S(=O)(c1ccc(Br)cc1)c1nnn2c1nc(NCc1ccc3c(c1)OCO3)c1sccc12	x	x	x	13	x
COC(=O)[C@@H]1C[C@H]2CC[C@H](O)C[C@H]2N1Cc1ccc(Cl)cc1	26	-3	u	12	u
C/C(=N/NC(=O)c1ccccc1)C1=C(O)CC(C)(C)CC1=O	-12	-1	-25%	20	u
CCC(=O)N1CCc2cc(Br)cc(S(=O)(=O)N3CCCC(C(=O)Nc4ccc(OC)cc4OC)C3)c21 (stereo unspecified)	x	x	x	13	x
O=c1[nH]c(-c2ccco2)nc2sc3c(c12)CCCC3	91*	51*	321%	1	357%
COC(=O)c1c(-c2cccs2)csc1NC(=O)COc1ccc(C(C)(C)C)cc1	x	x	x	-13	x
Cc1cc(C)n2ncc(C(=O)NCc3ccc(Cl)cc3)c2n1	-7	19	x	33	u
Cn1c(=O)c2cn(-c3ccccc3)cc2n(C)c1=O	-11	-1	24%	-11	-3%
O=C(N/N=C/c1sc(=O)[nH]c1-[n+]1ccc2ccccc2c1)c1ccccc1[O-]	48*	27*	26%	-5	-7%
O=C(c1cn(-c2ccccc2)nc1-c1ccccc1)N1CCOCC1	20	22	x	29	18%
COc1cc(NC(=O)c2cc(-c3ccc(Cl)c(Cl)c3)on2)cc(OC)c1OC	x	x	x	-18	x
O=C(NCCS(=O)(=O)c1ccc(Br)cc1)c1ccc(F)cc1	-2	-3	-5%	90	33%
O=C(COc1ccccc1F)N1CCCc2ccccc21	x	22*	0%	0	-14%
CCOc1ccc(-c2[nH]ncc2-c2ccccc2)c(O)c1	2	-4	u	u	7.4µM*
O=C(O)c1ccc(N/N=C/c2ccc3c(c2)OCO3)cc1	-41	-11	u	-73*	-14%
CCCOc1ccc(CSCCNC(=S)Nc2ccccc2)cc1	2	8	13µM*	-37	u
O=C(NCc1cccc(Cl)c1)c1ccc2c(c1)OCCO2	x	21*	15%	7	93%
COC(=O)c1oc2ccc(Cl)cc2c1N	99*	22*	61%	45	u
COc1ccc(NC(=O)CCOc2ccc(C)cc2)c(OC)c1	x	-1	-6%	13	-29%
SMILES	Shiga inhibitor	Cycloheximide cs	Pf growth 48h	HCMV antiviral	Pf growth 96h
CC(C)(C)OC(=O)N[C@@H](Cc1ccccc1)C(=O)N[C@@H](CO)[C@H](O)[C@@H]1C[C@@H]1C(=O)NC1CCCCC1	x	x	x	-3	x
CCOc1ccc(C2SCC(=O)N2c2c(C)n(C)n(-c3ccccc3)c2=O)cc1 (stereo unspecified)	-30	-7	12%	-29	9%
COc1ccc(N(C(=O)Cc2cccs2)C(C(=O)NC2CCCC2)c2ccncc2)cc1OC (stereo unspecified)	-13	1	-14%	70	u
Cc1ccc2c(=O)n3c(nc2c1)C(Cc1ccccc1)NC(=O)c1ccc(Cl)cc1-3 (stereo unspecified)	x	x	u	99	u
Cc1ccc(OCc2nnc(SCC(=O)c3ccccc3)n2Cc2ccco2)cc1	28	13	u	19	20%
COc1ccc(CNC(=O)CCS(=O)(=O)c2ccc3c(c2)CC(C)N3C(=O)C2CC2)cc1 (stereo unspecified)	-1	4	-14%	-29	38%
CCN1CCN(c2cc(C)c3cc(NC(=O)c4ccncc4)ccc3n2)CC1	-21	-3	x	14	-4%
CCCCNC(=O)C1C2C=CC3(CN(Cc4ccc(C)cc4)C(=O)C13)O2 (stereo unspecified)	-13	-4	1%	2	10µM*
O=C(N/N=C\c1ccc(Cl)s1)c1ccc(Cn2cccn2)o1	-2	8	-8%	-26	-1%
O=C(/C=C/c1ccccc1)Nc1nc(-c2ccncc2)cs1	35	28*	u	-63*	u
CC(Nc1nc(-c2ccc3c(c2)NC(=O)CO3)cs1)c1ccccc1 (stereo unspecified)	41	18*	2%	u	u
COc1cc(Nc2nc3c(S(=O)(=O)c4cccc(Cl)c4)nnn3c3ccsc23)cc(OC)c1	x	x	x	22	x
Cc1ccc(CNC(=O)CN2Cc3ccccc3C2=O)cc1	x	x	x	24	x
Cc1cc(N/C(=N\S(=O)(=O)c2ccc(F)cc2F)c2ccccc2)no1	26	1	2%	5	x
Cc1cc(C(=O)Cn2nc(C(=O)O)c3ccccc3c2=O)c(C)n1-c1ccc(OC(F)F)cc1	19	4	u	-66*	u
CC(C)CCNc1nc(-c2ccco2)c2c(c1C#N)CCCC2	-6	3	x	-18	13µM*
CCCCC(=NCCc1c(C)[nH]c2ccccc12)C1=C(O)CC(c2ccccc2)CC1=O (stereo unspecified)	16	-1	9.3µM*	12	u
CCn1c(C)c(C)c2cc(C(=O)NCCc3ccco3)ccc21	36*	16	u	22	16%
O=C(NCCNCC(O)COc1ccc(O)cc1)N1CCOCC1 (stereo unspecified)	x	x	-15%	26	6.7µM*
COc1ccc(-c2cc(CNc3nc4cc(-c5ccccc5C)sc4c(=O)n3C)on2)cc1	x	x	x	80	x
O=C1CC(c2ccc3c(c2)OCO3)C2=C(CCCC2=O)N1 (stereo unspecified)	-4	-1	1%	-9	3%
CCC(C)c1ccc(NC(=O)Nc2cnccn2)cc1 (stereo unspecified)	87*	74*	u	-1	55%
CCC(=O)N1N=C(c2cccs2)CC1c1ccc(C)cc1 (stereo unspecified)	-6	10	-15%	21	u
Cc1ccccc1OCC(=O)Nc1ccc(N2CCN(C(=O)c3ccco3)CC2)cc1	-4	-2	u	-73*	5%
CCN(CC)CCCN(Cc1cc2cc3c(cc2[nH]c1=O)OCO3)C(=S)NCCOC	x	2	25%	28	-23%
